An excerpt weighted towards active compounds, which were near 19% of everything screened.
ELG1 DNA repair: qHTS screen for small molecules that inhibit ELG1-dependent DNA repair in human embryonic kidney (HEK293T) cells expressing luciferase-tagged ELG1 | HEK293T ELG1-luciferase reporter, luminescence, 16 h; DNA damage induced by 5-fluorouridine | Potency, µM (top dose mostly 46.1 µM), for the others: at the highest dose activity change, negative = inhibition, most hits filed as inhibitors | 2.3% of 330,000 active | AID 504467, 2011; note: potency is the fitted concentration of half-maximal effect; nearly all actives have a fitted effect of over 55% in size
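DMSO vehicle served as the neutral condition. Each well held 2,000 cells given 5-fluorouridine plus compound; after 16 hr at 37 °C/5% CO2, ONE-Glo was added and luciferase measured 30 min later.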
HT1080-NT tox: qHTS for induction of synthetic lethality in tumor cells producing 2HG: qHTS for the HT-1080-NT fibrosarcoma cell line | HT-1080-NT fibrosarcoma viability, CellTiter-Glo ATP luminescence, 48 h | Potency, µM (doses to about 46.1 µM), inactives show top-dose activity, negative = less viability, most hits filed as cytotoxic | 1.6% of 360,000 active | AID 686970, 2013;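 note: NT is the 2HG producing partner of a matched IDH1 knockdown line; potency is the fitted concentration of half-maximal effect; 0% = DMSO-treated cells and -100% = media-only wells without cells; nearly all actives have a fitted effect of over 55% in size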
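Viability by CellTiter-Glo luminescence after 48 h compound exposure at 37C of HT-1080-NT cells (750/well, RPMI, 5% FBS). % activity scaled between DMSO wells and medium-only wells, then curve-fitted and categorized by curve class.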
TDP1 cell CPT: qHTS for Inhibitors of human tyrosyl-DNA phosphodiesterase 1 (TDP1): qHTS in cells in presence of CPT; chicken DT40 Tdp1-/-;hTDP1 cells + 20 nM CPT, ATP luminescence, 48 h; Potency, µM (doses to about 46.2 µM), without a hit: at the top dose activity change, negative = growth inhibition, usual class: inhibitors; 12% of 420,000 active; AID 686979, 2013; note: potency is the fitted concentration of half-maximal effect; nearly all actives have a fitted effect of over 55% in size
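Cell growth measured by CellTiter-Glo luminescence after a minimum 48 h, 37 C compound exposure with 20 nM CPT in Tdp1-knockout DT40 cells stably expressing hTDP1, seeded 400/well; qHTS titration format.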
HT1080 IDH1KD tx: qHTS for induction of synthetic lethality in tumor cells producing 2HG: qHTS for the HT-1080-IDH1KD cell line; HT-1080 IDH1 knockdown viability, ATP luminescence, 48 h; 2% of 360,000 active; Potency, µM (top dose mostly 46.1 µM), for inactives: top-dose activity, negative = toxicity, most hits filed as cytotoxic; AID 686971, 2013;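 note: potency is the fitted concentration of half-maximal effect; 0% = DMSO wells and -100% = cell-free medium wells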
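Knockdown cells (IDH1KD HT-1080) received compounds 2 h after plating at 750 cells/well and were kept 48 h at 37 °C in 5% FBS RPMI. A CellTiter-Glo luminescence read gave % activity for curve fitting.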
IL-1B inflam inh: qHTS for Inhibitors of Inflammasome Signaling: IL-1-beta AlphaLISA Primary Screen; THP-1 LPS/ATP IL-1B secretion, AlphaLISA, 16 h; active compounds read low; activity change, % at 57.5 µM; 4.7% of 360,000 active; AID 743279, 2014; in the data active = activity change below about -50%; inconclusive = mostly about -30% to -49%
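Secreted IL-1B measured by AlphaLISA bead assay after 16 h compound exposure of THP-1 cells; compounds (final up to 57.5 uM) added 1 h before LPS (250 ng/mL) and ATP (1.25 mM) stimulation; lower signal means less secretion.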
DT40 TDP1 no CPT: qHTS for Inhibitors of human tyrosyl-DNA phosphodiesterase 1 (TDP1): qHTS in cells in absence of CPT; DT40 Tdp1-/- hTDP1 cells, no CPT, ATP luminescence, 48 h; 15% of 420,000 active; Potency, µM (doses to about 46.2 µM), without a hit: at the top dose activity change, negative = growth inhibition, usual class: inhibitors; AID 686978, 2013; note: potency is the fitted concentration of half-maximal effect; nearly all actives have a fitted effect of over 55% in size
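Luminescent ATP content (CellTiter-Glo) served as the growth readout. Knockout chicken DT40 cells expressing human TDP1 were exposed to compounds without camptothecin for a minimum 48 hr at 37 °C.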
Active calls of the source: *; u = inconclusive; x = no result shown; ! = not active in a repeat; [ ] = dose if it differs, or a comment. Unless noted, calls come from the whole dose curve; as a rule, active = well fitted curve in the direction sought with a large enough effect; inconclusive = small, poorly fitted or top-dose-only effect, or another doubt; inactive = no such curve, though single readings can be large; an effect the other way counts as inactive or inconclusive. Unless noted, % is set by controls: 0 for no effect and ±100 for the full control effect.

SMILES	ELG1 DNA repair	HT1080-NT tox	TDP1 cell CPT	HT1080 IDH1KD tx	IL-1B inflam inh	DT40 TDP1 no CPT
COc1ccccc1/C=C/c1nc(C#N)c(N2CCCCCC2)o1	x	x	u	x	x	-26.7%
CCCCNC(=O)CN1C(=O)CSc2ccc(S(=O)(=O)N3CCOCC3)cc21	x	10.4%	-1.9%	13.2%	-7.3	-4.0%
CCOc1ccccc1CNS(=O)(=O)c1ccc2c(c1)C(C)(C)C(=O)N2C	3.6%	1.5%	u	2.7%	28.2	23.1µM*!
CCOC(=O)Cn1c(-c2cccnc2)nc(-c2ccccc2)c1-c1ccccc1	-22.0%	-11.1%	u	-8.6%	-12.6	23.1µM*
CCC1C(c2ccccc2)N(C)C(c2ccccc2)CC1(O)c1ccccc1 (stereo not given)	-10.0%	u	u	16.4µM*	u	23.1µM*
Cc1cc(-n2c(C)cc(C(=O)CCl)c2C)no1	-1.1%	5.8µM*	1.16µM*	7.31µM*	-102.3*	0.92µM*
Cc1cc(C)cc(OCC(=O)N/N=C/c2ccc([N+](=O)[O-])o2)c1	u	-9.9%	-89.0%	-11.9%	-63.6*	u
Fc1ccc(/C=N/NC(=S)NCCc2ccccc2)cc1F	12.2%	-15.0%	u	-8.2%	40.6	u
CCC1(c2ccc(F)cc2)NC(=O)N(CC(=O)Nc2cccnc2Cl)C1=O (stereo not given)	-0.1%	7.5%	-18.2%	12.1%	34.3	-17.7%
COc1ccccc1N=Nc1[nH]c2ccc(C)cc2c1O	u	0.0%	-27.4%	19.4%	10.2	u
CS(=O)(=O)N(CC(=O)N1CCN(Cc2ccccc2)CC1)c1cccc([N+](=O)[O-])c1	-19.7%	15.0%	-19.6%	3.1%	23.0	-25.0%
COc1ccc2ccc(OCC(=O)NCC3CCCO3)cc2c1 (stereo not given)	1.1%	10.4%	u	9.6%	-4.6	-12.4%
CC(C)(C)c1ccc(C(=O)Nc2ccc(C(=O)NCc3cccnc3)cc2)cc1	0.517µM*	1.64µM*	2.59µM*	1.03µM*	-8.5	1.84µM*
CC(C)(C)N(Cc1ccccc1)C(=O)c1ccc(Cl)cc1[N+](=O)[O-]	u	-1.3%	-26.0%	12.5%	-15.4	u
C=Cc1ccc(Cn2c(C)c(C(=O)NCc3ccc4c(c3)OCCO4)sc2=O)cc1	x	-7.8%	u	-14.2%	-4.7	10.3µM*
COC(=O)c1sccc1OCc1cccc(OC)c1	1.3%	16.3%	7.2%	0.6%	-2.4	-23.9%
O=C(c1cc2cc(Cl)ccc2[nH]1)N1CCN(c2ccc(F)cc2)CC1	-0.9%	3.4%	-14.4%	-1.6%	-85.0*	-11.4%
Cc1cccc(-c2nc3c4c(-c5ccccc5)c(-c5ccccc5)oc4ncn3n2)c1	x	x	-20.2%	x	x	3.0%
Cc1ccc(-n2c(C)cc(C(=O)CSc3nnnn3C)c2C)cc1	u	-8.1%	18.4µM*	-1.5%	u	20.6µM*
Cc1ccc(C2(CCN)CCOC(C(C)C)C2)cc1 (stereo not given)	-8.6%	2.2%	23.1µM*	-1.7%	-3.0	u
COc1ccc(CCNC(=O)c2cnc3sc(N4CCOCC4)nn3c2=O)cc1OC	x	x	-18.3%	x	x	-19.5%
COc1ccc(CNC(=O)CCCc2nnc3n(C(C)C)c(=O)c4sccc4n23)cc1	x	x	-28.6%	x	x	u
CCOC(=O)c1cc(=O)c2c([N+](=O)[O-])ccc(OC)c2o1	-2.5%	12.6%	1.5%	16.1%	-10.8	0.9%
CCOCCc1nn2c(=O)cc(COC(=O)c3ccccc3NC(=O)c3ccccc3F)nc2s1	x	x	-5.1%	x	x	-28.5%
O=C(COC(=O)c1cc[n+]([O-])cc1)NC(=O)c1ccc(OC(F)F)cc1	23.3%	-5.2%	-8.2%	27.3%	-17.5	-5.8%
SMILES	ELG1 DNA repair	HT1080-NT tox	TDP1 cell CPT	HT1080 IDH1KD tx	IL-1B inflam inh	DT40 TDP1 no CPT
OC(CNCCNc1ncccc1C(F)(F)F)COc1ccc(F)cc1 (stereo not given)	-0.6%	-26.2%	-27.4%	u	-82.0*	u
O[C@H]1C[C@H](c2ccc(Cl)cc2)N(Cc2cccs2)C[C@@H]1n1cc(-c2ccc(F)cc2)nn1	x	u	u	u	-24.6	u
CCn1c(-c2ccco2)nc2ccccc21	u	14.9%	-10.6%	11.5%	38.7	u
COC(=O)c1cc2c(ccn2-c2ccc(F)cc2)n1Cc1ccc(OC)cc1	16.0%	-2.7%	1.9%	0.3%	-9.3	-3.8%
CCc1nc(CN2CCOc3ccc(C(O)C4CCCCC4)cc3C2)c(C)[nH]1 (stereo not given)	x	x	u	x	x	18.4µM*
Cc1ccc(S(=O)(=O)n2ccc3c2CCCC3=O)cc1	u	8.3%	u	0.1%	-29.6	20.6µM*
CN(C)c1ccc(C(CNC(=O)c2ccccc2C(F)(F)F)N2CCOCC2)cc1 (stereo not given)	x	x	-9.6%	x	x	-19.8%
COC(=O)c1ccc(C(C(=O)NC2CCCCC2)N(Cc2ccccc2)C(=O)Cc2cccs2)cc1 (stereo not given)	3.1%	-1.9%	3.26µM*	7.4%	9.4	4.11µM*
O=C1CC(c2nc3ccccc3n2CCCCOc2ccccc2)CN1c1ccccc1Cl (stereo not given)	x	x	10.3µM*	x	x	14.6µM*

Source: PubChem
